# Source: article PMC11995724, “Antibiotic target discovery by integrated phenotypic and activity-based profiling of electrophilic fragments” (Cell chemical biology, 2025)
# Hit rate of the full screen: of about 3,200 compounds, about 75 (2%) showed an effect of 50% or more. The entries come from a sample that favours strong results as a whole.
# System: T1, S. aureus MSSA476
# T1 construct: MSSA476
# Set-up: species or system S. aureus MSSA476 (TSB) or V. cholerae SAD30 (LB); 384-well bacterial growth screen at 25 uM, OD600 relative to DMSO control
# Details: relative growth, OD600, TSB; 25 µM; inhibitor
row,SMILES,% of control remaining [%]
1,"N#Cc1c(NC(=O)CCl)oc(-c2cccs2)c1-c1cccs1 [6-I09, 2-chloro-N-[3-cyano-4,5-bis(thiophen-2-yl)furan-2-yl]acetamide]",37.9024
2,"Cc1nn(-c2ccccc2)c(Cl)c1C=C(C#N)C(=O)NC(C)C [9-J17, 3-(5-chloro-3-methyl-1-phenyl-1H-pyrazol-4-yl)-2-cyano-N-(propan-2-yl)prop-2-enamide]",77.9026
3,"N#CC(=Cc1cccs1)C(=O)Nc1ccc(C(=O)O)cc1 [8-A04, 4-[2-cyano-3-(thiophen-2-yl)prop-2-enamido]benzoic acid]",109.212
4,"Cc1cc(C(=O)CCl)c(C)n1CCc1cccs1 [10-F16, 2-chloro-1-{2,5-dimethyl-1-[2-(thiophen-2-yl)ethyl]-1H-pyrrol-3-yl}ethan-1-one]",20.3125
5,"Cl.O=C(CCl)c1ccncc1 [10-M09, 2-chloro-1-(pyridin-4-yl)ethan-1-one hydrochloride]",111.875
6,"Cc1cc(C(=O)CCl)c(F)cc1F [10-O03, 2-chloro-1-(2,4-difluoro-5-methylphenyl)ethan-1-one]",143.438
7,"C=CC(=O)NC(Cc1ccccc1)c1ccccn1 (stereo not drawn) [2-K14, N-[2-phenyl-1-(pyridin-2-yl)ethyl]prop-2-enamide]",109.312
8,"CCOc1ccc(-n2c(C)cc(C(=O)CCl)c2C)cc1 [10-K08, 2-chloro-1-[1-(4-ethoxyphenyl)-2,5-dimethyl-1H-pyrrol-3-yl]ethan-1-one]",38.75
9,"C=CC(=O)Nc1ccccc1CCC(N)=O [1-A18, N-[2-(2-carbamoylethyl)phenyl]prop-2-enamide]",117.099
10,"C=CC(=O)N1CCc2c(nnn2CCOC)C1 [1-N05, 1-[1-(2-methoxyethyl)-1H,4H,5H,6H,7H-[1,2,3]triazolo[4,5-c]pyridin-5-yl]prop-2-en-1-one]",84.7473
11,"Cc1ccc(C2=NN(C(=O)CCl)C(c3cccs3)C2)cc1 (stereo not drawn) [4-O22, 2-chloro-1-[3-(4-methylphenyl)-5-(thiophen-2-yl)-4,5-dihydro-1H-pyrazol-1-yl]ethan-1-one]",88.0419
12,"N#CC(=Cc1ccc(Cl)cc1)C(=O)Nc1ccncc1 [8-K20, 3-(4-chlorophenyl)-2-cyano-N-(pyridin-4-yl)prop-2-enamide]",95.6017
13,"N#CC(=Cc1cccc2ccccc12)C(=O)NCc1ccccc1 [8-O19, N-benzyl-2-cyano-3-(naphthalen-1-yl)prop-2-enamide]",104.896
14,"CCN(c1ccc(C(=O)CCl)cc1)S(C)(=O)=O [10-F04, N-[4-(2-chloroacetyl)phenyl]-N-ethylmethanesulfonamide]",2.1875
15,"CC(C)CNC(=O)c1ccccc1NC(=O)CCl [4-E04, 2-(2-chloroacetamido)-N-(2-methylpropyl)benzamide]",88.4231
16,"O=C(CCl)N1CCCSc2ccccc21 [4-E16, 2-chloro-1-(2,3,4,5-tetrahydro-1,5-benzothiazepin-5-yl)ethan-1-one]",116.627
17,"CCN(Cc1ccc(C#N)cc1F)C(=O)CCl [5-H08, 2-chloro-N-[(4-cyano-2-fluorophenyl)methyl]-N-ethylacetamide]",105.282
18,"CN(C)c1ccc(C=C(C#N)C(=O)N2CCC2)cc1 [9-A14, 2-(azetidine-1-carbonyl)-3-[4-(dimethylamino)phenyl]prop-2-enenitrile]",86.8914
19,"COc1ccc(-n2c(C)cc(C(=O)CCl)c2C)cc1 [10-I12, 2-chloro-1-[1-(4-methoxyphenyl)-2,5-dimethyl-1H-pyrrol-3-yl]ethan-1-one]",127.813
20,"Cc1cccc(CC(=O)CCl)c1 [10-I19, 1-chloro-3-(3-methylphenyl)propan-2-one]",130.938
21,"N#Cc1ccc(N2C(=O)C=CC2=O)cc1 [10-B09, 4-(2,5-dioxo-2,5-dihydro-1H-pyrrol-1-yl)benzonitrile]",133.438
22,"N#CCCSc1ccccc1NC(=O)CCl [6-N12, 2-chloro-N-{2-[(2-cyanoethyl)sulfanyl]phenyl}acetamide]",88.439
23,"Cl.O=C(CCl)NC1CCN(Cc2ccccc2)CC1 [5-E19, N-(1-benzylpiperidin-4-yl)-2-chloroacetamide hydrochloride]",109.654

row,SMILES,% of control remaining [%]
1,"CC(Cl)C(=O)N(Cc1ccc(Cl)cc1)Cc1cnn(C)c1 (stereo not drawn) [5-P17, 2-chloro-N-[(4-chlorophenyl)methyl]-N-[(1-methyl-1H-pyrazol-4-yl)methyl]propanamide]",95.4463
2,"O=C(O)c1csc(C(=O)CCl)c1 [10-E22, 5-(2-chloroacetyl)thiophene-3-carboxylic acid]",88.4375
3,"C=CC(=O)Nc1cc(NC(=O)C2(OC)CCOC2)ccc1F (stereo not drawn) [3-D05, N-[4-fluoro-3-(prop-2-enamido)phenyl]-3-methoxyoxolane-3-carboxamide]",96.8219
4,"C=CC(=O)NC(Cn1cncn1)c1ccccc1 (stereo not drawn) [3-F17, N-[1-phenyl-2-(1H-1,2,4-triazol-1-yl)ethyl]prop-2-enamide]",118.415
5,"N#CC(=Cc1ccc(Cl)c([N+](=O)[O-])c1)C(=O)N1CCCC1 [9-N05, 3-(4-chloro-3-nitrophenyl)-2-(pyrrolidine-1-carbonyl)prop-2-enenitrile]",107.566
6,"N#CC(C(=O)Nc1ccc(Cl)cc1)=C(S)Nc1ccccc1 [8-H22, N-(4-chlorophenyl)-2-cyano-3-(phenylamino)-3-sulfanylprop-2-enamide]",74.3568
7,"CCCCNC(=O)C(C#N)=Cc1cccc(Cl)c1Cl [9-H11, N-butyl-2-cyano-3-(2,3-dichlorophenyl)prop-2-enamide]",71.0112
8,"CCN(CC)C(=O)c1cccc(NC(=O)CCl)c1 [5-I03, 3-(2-chloroacetamido)-N,N-diethylbenzamide]",102.732
9,"O=C(CCl)N(Cc1ccc(F)cc1)C1CCCCC1 [4-I13, 2-chloro-N-cyclohexyl-N-[(4-fluorophenyl)methyl]acetamide]",87.6608
10,"C=CC(=O)N1CCC(C(=O)N2CCN(CC(C)C)C(=O)C2C)CC1 (stereo not drawn) [2-B08, 3-methyl-1-(2-methylpropyl)-4-[1-(prop-2-enoyl)piperidine-4-carbonyl]piperazin-2-one]",92.6023
11,"O=C1C=CC(=O)N1CCc1ccccc1 [10-E20, 1-(2-phenylethyl)-2,5-dihydro-1H-pyrrole-2,5-dione]",58.4375
12,"CC(C)OC(=O)c1ccc(NC(=O)C(C)Cl)cc1 (stereo not drawn) [4-K08, propan-2-yl 4-(2-chloropropanamido)benzoate]",110.148
13,"O=C(CCl)Nc1c(Cl)cccc1C(F)(F)F [5-B04, 2-chloro-N-[2-chloro-6-(trifluoromethyl)phenyl]acetamide]",82.3315
14,"N#CC(=Cc1ccccc1Cl)C(=O)NCc1ccccc1 [9-F13, N-benzyl-3-(2-chlorophenyl)-2-cyanoprop-2-enamide]",78.2022
15,"O=C1C=CC(=O)N1c1cc(C(F)(F)F)ccc1Cl [10-G09, 1-[2-chloro-5-(trifluoromethyl)phenyl]-2,5-dihydro-1H-pyrrole-2,5-dione]",133.75
16,"O=C1C=CC(=O)N1c1ccc(SC(F)F)cc1 [10-A18, 1-{4-[(difluoromethyl)sulfanyl]phenyl}-2,5-dihydro-1H-pyrrole-2,5-dione]",29.6875
17,"Cc1cc(C(=O)CCl)c(C)n1-c1ccc(Cl)c(C(F)(F)F)c1 [10-L18, 2-chloro-1-{1-[4-chloro-3-(trifluoromethyl)phenyl]-2,5-dimethyl-1H-pyrrol-3-yl}ethan-1-one]",0.3125
18,"O=C(CCl)NC(Cc1ccccc1)c1ccccc1F (stereo not drawn) [7-N10, 2-chloro-N-[1-(2-fluorophenyl)-2-phenylethyl]acetamide]",83.5165
19,"O=C1CCCc2cc(C(=O)CCl)ccc2N1 [10-M20, 7-(2-chloroacetyl)-2,3,4,5-tetrahydro-1H-1-benzazepin-2-one]",137.5
20,"O=C1C=CC(=O)N1c1ccccc1F [10-D17, 1-(2-fluorophenyl)-2,5-dihydro-1H-pyrrole-2,5-dione]",118.75
21,"O=C(CCl)NC1CCS(=O)(=O)c2ccc(F)cc21 (stereo not drawn) [7-H06, 2-chloro-N-(6-fluoro-1,1-dioxo-3,4-dihydro-2H-1lambda6-benzothiopyran-4-yl)acetamide]",94.1915
22,"CCC(=O)Nc1ccc(C(=O)CCl)cc1 [10-C03, N-[4-(2-chloroacetyl)phenyl]propanamide]",1.5625
